# Values without a mark were called inactive. Calls of active or inactive are those of the source. The call rests on the fitted dose curve; in most records, active means well fitted curve in the direction sought with a large enough effect in the repeat runs; inconclusive means weak or mixed curves; inactive means flat fitted curve, though single readings scatter.
# Test: qHTS assay to test for compound auto fluorescence at 535 nm (green) in HEK293 cells (AID 720680)
# Conditions: green autofluorescence 485/535 nm; series mostly up to 91.3 µM
# Source text: U.S. Tox21 Program National Center for Advancing Translational Sciences [NCATS] NIH Chemical Genomics Center [NCGC] U.S. Environmental Protection Agency [EPA] National Institutes of Environmental Health Sciences [NIEHS] National Toxicology Program [NTP] U.S. Food and Drug Administration [FDA] Tox21 Assay Overview: Compound auto fluorescence often interferes with screening of the compound library against various biological targets and signaling pathways. Some of these compounds may have fluorophoric properties. Such properties may interfere with the assay outputs resulting in false positives and/or negatives. To decrease such complications and ensure the compound activities are relevant in terms of biological response, the Tox21 10K compound library was screened for auto fluorescence. From the fluorophores used as reporter signals in our screening assays, the auto fluorescence equivalencies of compounds against three fluorophores have been evaluated: Triamterene, Fluorescein and Rose Bengal sodium for blue, green and red fluorescence, respectively. The fluorescence intensities were measured using Excitation/Emission wavelengths at 405/460nm, 485/535nm and 540/590nm for blue, green and red labels, respectively. This assay includes the green fluorescence data.
# Tox21 Assay Protocol Summary: 2,000 HEK293 cells in 5 uL of culture medium containing 10% dialyzed FBS per well were dispensed into black wall/clear bottom 1536-well plates using a Multidrop Combi Dispenser (Thermo Scientific). The assay plates were incubated for 4-5 hr at 37C to allow cell attachment to the well bottom, followed by the transfer of 23 nL compound or DMSO vehicle by a pintool work station (Kalypsys, San Diego, CA). After the assay plates were incubated overnight at 37C and 5% CO2, fluorescence intensities in the assay plates were measured by an Envision (PerkinElmer, Shelton, CT) plate reader using three labels for measuring blue, green and red fluorescence at […] 460, 535 and 590nm respectively.
# On the % scale 0 is the no-effect control and ±100 the full control effect.
SMILES,outcome,"fluorescence, % of fluorescein"
N#CC(C#N)=NNc1cccc(Cl)c1,inactive,
c1ccc(N=NNc2ccccc2)cc1,inactive,
Brc1ccc(Oc2ccc(Br)cc2Br)c(Br)c1,inactive,
O=C(N[C@@H]1N=C(c2ccccc2F)c2cccc3c2N(CC3)C1=O)c1cc2ccccc2[nH]1,inactive,
COP(=O)(OC)O/C(=C\Cl)c1cc(Cl)c(Cl)cc1Cl,inactive,
CC(=O)[O-].CC(=O)[O-].O.O.O.[Pb+2],inactive,
CCCCC(CC)COC(=O)c1ccccc1C(=O)OCC(CC)CCCC (stereo not given),inactive,
COc1cnc(OC)n2nc(NS(=O)(=O)c3c(OCC(F)F)cccc3C(F)(F)F)nc12,inactive,
O.O.O.O.O.O.O=S(=O)([O-])[O-].[Ni+2],inactive,
CN,inactive,
O.O.O.O.O.O.O.O=S(=O)([O-])[O-].[Co+2],inactive,
O=C(Nc1ccc(F)cc1F)c1cccnc1Oc1cccc(C(F)(F)F)c1,inactive,
O=S(=O)(O)F,inactive,
c1cc[n+]2c(c1)-c1cccc[n+]1CC2,inactive,
CCCCCCCCCCCCCCn1cc[n+](C)c1,inactive,
C=CCBr,inactive,
CCC(OC(C)=O)C(CC(C)NC)(c1ccccc1)c1ccccc1 (stereo not given),inactive,
CCC(C)Br (stereo not given),inactive,
CC(Cc1ccc(O)cc1)NCC(O)c1cc(O)cc(O)c1 (stereo not given),inactive,
CCNS(=O)(=O)C(F)(F)C(F)(F)C(F)(F)C(F)(F)C(F)(F)C(F)(F)C(F)(F)C(F)(F)F,inactive,

SMILES,outcome,"fluorescence, % of fluorescein"
CC(=O)[O-].CC(=O)[O-].CC(=O)[O-].[Sb+3],,0.0079% [at 3.72 µM]
N#Cc1c2ccccc2cc2ccccc12,inactive,
CCOP(=O)(OCC)Oc1nc(Cl)c(Cl)cc1Cl,inactive,
O=[N+]([O-])c1cccc2cccc([N+](=O)[O-])c12,inactive,
O=c1[nH]c(Cl)c(Cl)cc1Cl,inactive,
N#Cc1ccc(N(CC(N)=O)CC(F)(F)F)cc1C(F)(F)F,inactive,
BrCCCBr,inactive,
N#CSCc1ccccc1,inactive,
COc1ccc2c3c1O[C@H]1[C@H](O)CC[C@H]4[C@@H](C2)N(C)CC[C@@]341,inactive,
CCCCCCCc1ccc(O)cc1,inactive,
CCCN,inactive,
ClC1=C(Cl)[C@]2(Cl)[C@H]3[C@H]([C@@H]4C=C[C@H]3C4)[C@@]1(Cl)C2(Cl)Cl,inactive,
c1ccc2c(c1)cc1ccc3cccc4ccc2c1c34,inactive,
COC(=O)C(C)N(C(=O)c1ccco1)c1c(C)cccc1C (stereo not given),inactive,
O=[N+]([O-])[O-].[Tl+],inactive,
N#Cc1sc2c(=O)c3ccccc3c(=O)c=2sc1C#N,inactive,
CC(=O)C(Cl)C(=O)N(C)C (stereo not given),inactive,
CCN(CC)C(=O)N[C@@H]1C=C2c3cccc4[nH]cc(c34)C[C@@H]2N(C)C1,inactive,
CNN,inactive,
CN(C)c1ccc(N)cc1,inactive,

# Source: PubChem BioAssay (Tox21)
